Source: PubChem BioAssay AID2284323 (EPA ToxCast)
Activity calls are given as the source filed them. The calls were made as follows: active = hit-call score of the fitted dose curve at least 0.9, where 1 is the maximum; inactive = score below 0.9.

Each molecule was assayed on NCBI gene 447152 (assay: CCTE_GLTED_xIYD: CCTE's Xenopus Iodotyrosine Deiodinase (xIYD) Inhibition Assay, Great Lakes Toxicology and Ecology Division (GLTED) Lab).
Procedure: CCTE_GLTED_xIYD is a cell-free, single-readout assay that uses Xenopus (frog) iodotyrosine deiodinase (xIYD) enzyme from liver microsomes. Assay is based on iodide release measured by the Sandell-Kolthoff method and is run in 96-well plate format with assay plates run in triplicate (n=3) with measurements taken at 3 hours after chemical dosing. Platewise-normalization was used based on positive control (3-Nitro-L-tyrosine, MNT) and negative/solvent controls (DMSO, NaOH).CCTE_GLTED_xIYD is the assay component measured from the CCTE_GLTED_xIYD assay. It measures substrate involved in regulation of catalytic activity using spectrophotometry. The assay measures the deiodination activity of Xenopus (frog) IYD on the substrate monoiodotyrosine (MIT). After 3h incubation of substrate, enzyme, and test chemical, the components are applied to a 96-well Dowex column. Free iodide is not retained by the column and is separated from interfering assay components. The free iodide is measured by the Sandell-Kolthoff reaction in which the rate of reduction of cerium (Ce+4 to Ce+3) by arsenic (As+3 to As+5) is increased by the presence of iodide. This is observed as the loss of yellow color in the reaction and the quantified by the change in absorbance at 420 nm. The change in reaction rate is proportional to the amount of iodide present.Data from the assay component CCTE_GLTED_xIYD was analyzed at the assay endpoint CCTE_GLTED_xIYD in the positive analysis fitting direction relative to DMSO as the negative control and baseline of activity. Using a type of enzyme reporter, loss-of-signal activity can be used to understand iodotyrosine deiodinase activity. To generalize the intended target to other relatable targets, this assay endpoint is annotated to the 'dehalogenase' intended target family, where the subfamily is 'iodotyrosine deiodinase'.
Human transthyretin (TTR) assay, developed at Great Lakes Toxicology and Ecology Division (GLTED) within the EPA's Center for Computational Toxicology and Exposure (CCTE), is designed to test the chemicals' ability to displace T4 from the TTR protein. TTR (0.125uM) is incubated in presence of test chemical for 2 hours during which disrupting chemicals displace ANSA from the TTR protein. Results read fluorescence at 380 excitation and 475 emission.
`O=P(O)(O)CCC(F)(F)C(F)(F)C(F)(F)C(F)(F)C(F)(F)C(F)(F)C(F)(F)C(F)(F)F` was tested, and the AC50 was 65.4 µM (active). With `O=C(Cl)C(F)(F)C(F)(F)C(F)(F)C(F)(F)C(F)(F)C(F)(F)C(F)(F)C(F)(F)F` the outcome was “inactive”. In the case of `O=S(=O)(Cl)C(F)(F)C(F)(F)C(F)(F)C(F)(F)C(F)(F)C(F)(F)C(F)(F)C(F)(F)F`, the outcome is reported as “inactive”. For `O=S(=O)(O)C(F)(F)C(F)(F)C(F)(F)C(F)(F)C(F)(F)C(F)(F)C(F)(F)F`, the AC50 was 19.8 µM (active). With `O=C(O)CCC(F)(F)C(F)(F)C(F)(F)C(F)(F)C(F)(F)C(F)(F)C(F)(F)F` the outcome was “inactive”. `N[C@@H](Cc1ccc(O)c([N+](=O)[O-])c1)C(=O)O` was tested, and the AC50 was 0.113 µM (active). In the case of `O=C(O)C(F)(F)C(F)(F)C(F)(F)C(F)(F)C(F)(F)C(F)(F)C(F)(F)C(F)(F)C(F)(F)C(F)F`, the AC50 is reported as 64.2 µM (active). In the case of `O=C(O)C(F)(F)OC(F)(F)C(F)(F)OC(F)(F)C(F)(F)OC(F)(F)C(F)(F)C(F)(F)C(F)(F)F`, the AC50 is reported as 93.8 µM (active). For `O=C(O)C(F)(F)C(F)(F)C(F)(F)C(F)(F)C(F)(F)C(F)(F)C(F)(F)C(F)(F)Cl`, the AC50 was 38.9 µM (active).
